The record followed here is ChEMBL document CHEMBL4513216, “Probing the Open Global Health Chemical Diversity Library for Multistage-Active Starting Points for Next-Generation Antimalarials” (ACS Infect Dis, 2020).

Structures are written as SMILES. Out of some 69,000 compounds screened, about 8,600 (12%) showed an effect of 50% or more. Only a selection was taken, and strong results are over-represented in it overall.

The subject of this experiment is Plasmodium berghei. In words: Screen against P. berghei liver stage (PbLuc), transformed with Luciferase, at 10uM. Type of experiment: functional, HepG2. To be noted: tested at 10 uM.
Regarding `O=C(CCc1ccsc1)N1CCC(Nc2cccnn2)CC1`, the INHIBITION was 25.1%.

As for `Cc1cc(C)n(-c2ccc(N3CCCSCC3)nc2)n1`, the INHIBITION is listed as 25.8%.

As to `CCc1cc(=O)n(CC(=O)N2CCC(C)CC2)c(-c2ccccc2)n1`, the INHIBITION is recorded as 57.3%.

`CC(O)CN(C(=O)NC1CCN(CC2CCCCC2)CC1)C(C)C` (stereo unspecified): the INHIBITION is 21.2%.

For the molecule `Cc1ncnc2c1CCN(CC1CCOC1)CC2` (stereo unspecified), the INHIBITION is 18.3%.

Take `O=C1[C@@H]2CC[C@@H](CN(c3ncnc4ccsc34)C2)N1CC1CC1`: the INHIBITION came out at 78.9%.

`Nc1nc(N2CCCCCC2)ncc1C(=O)NCc1ccc(F)c(Cl)c1`: the INHIBITION came to 43.8%.

As to `CN(C)[C@@H]1CN(Cc2ccccn2)C[C@H]1c1cn(C)c2ccccc12`, the INHIBITION was 13.55%.

On to `Cc1nc(N2CCN(C)CC2)ncc1C(=O)N1CCCCC1`, for which the INHIBITION is 36.6%.

Consider `CC(C)c1nc(CN2CCC(CO)CC2)cs1`, for which the INHIBITION was found to be 23.4%.

In the case of `COc1c(CNCC(O)c2ccc(C)cc2)c(C(C)C)nn1C` (stereo unspecified), the INHIBITION was -6.14%.

Regarding `COc1ccccc1C(O)CNC(=O)Nc1ccccn1` (stereo unspecified), the INHIBITION was 35.9%.

Regarding `COCC(=O)NCC1CCC(c2nnc(-c3cccnc3)o2)CC1` (stereo unspecified), the INHIBITION is given as -8.58%.

Consider `CCn1c(C2CCNCC2)nn(CCn2cncn2)c1=O`, for which the INHIBITION was found to be 32%.

Take `O=S(=O)(c1ccc(F)cc1)N1CCCCC1c1cc[nH]n1` (stereo unspecified): the INHIBITION was determined as 13%.

For the molecule `Cc1nc(N2C[C@@H](CN3CCCN(C)CC3)[C@@H](CO)C2)c2ccsc2n1`, the INHIBITION is 50.1%.

For `c1cnc(-c2nn3c(CN4CCOCC4)nnc3s2)cn1`, the INHIBITION amounted to 4.35%.

For the molecule `CC(C)c1nnc(NC(=O)NC2CCOc3ccccc32)s1` (stereo unspecified), the INHIBITION is 32.2%.

`NC1(c2nc(-c3ccccc3)cc(=O)[nH]2)CCCC1`: the INHIBITION is given as -13.7%.

Consider `CN1CCCN(c2nccc(-c3cc(C(=O)O)ccn3)n2)CC1`, for which the INHIBITION is 41.4%.

With `Cc1ncc2c(n1)CN(CC1CCCCO1)CC2` (stereo unspecified), the INHIBITION is given as 3.17%.

Turning to `Cc1nc(N(Cc2ccncc2)CC2CCCO2)c2ccsc2n1` (stereo unspecified), the INHIBITION was 40.8%.

As for `O=C(NC1CC1)[C@H]1CN(Cc2ccc3c(c2)OCO3)C[C@H]2OCC[C@@H]12`, the INHIBITION stood at -23.3%.

Take `Cc1nc(C)n(CC2CN(CC(=O)Nc3cccnc3)CCO2)n1` (stereo unspecified): the INHIBITION is -13.2%.

Regarding `COc1ccccc1CNCCc1cccc(C(N)=O)c1`, the INHIBITION turned out to be 2.22%.

As to `O=C(c1ccco1)N1C[C@@H]2[C@@H](C1)OCC(=O)N2Cc1cccnc1`, the INHIBITION was 35.8%.

In the case of `Cc1nc(C2CCN(Cc3ncc[nH]3)CC2)no1`, the INHIBITION was 20.8%.

For the molecule `Clc1ccc(-c2nc(CN3CCCC3Cn3cncn3)co2)cc1` (stereo unspecified), the INHIBITION is listed as -24.2%.

`CCOc1cc(C(=O)N2CCCC2)cc2occc12`: the INHIBITION is reported as 50.7%.

Regarding `O=c1c(Cc2ccc(Cl)cc2Cl)c(O)ccn1CC1CC1`, the INHIBITION was determined as 86.6%.

On to `Cc1ccc(OCC2CCCN(c3nc(CO)cs3)C2)cc1` (stereo unspecified), for which the INHIBITION was 34.4%.

In the case of `Cn1cc(C(=O)N2CCCN(c3cccnn3)CC2)c2ccccc21`, the INHIBITION was -0.532%.

For `Cc1cc(CN(C2CC2)C(C)C(C)C)no1` (stereo unspecified), the INHIBITION was -26.1%.

As for `CC(C)COCc1cncc2c1CCN(Cc1cnn(C)c1)C2`, the INHIBITION is recorded as 71.8%.

As for `Cc1cc(=O)n2nc(Oc3ccc(F)c(F)c3)sc2n1`, the INHIBITION worked out at 42.5%.

As for `Cc1cc(C)c2nc(C)c(C(=O)N3CCC(CCN(C)C)CC3)cc2c1`, the INHIBITION is reported as 36.8%.

On to `COc1ccc(C2CC(=O)Oc3cc(C)[nH]c(=O)c32)c(OC)c1` (stereo unspecified), for which the INHIBITION is reported as 45.7%.

`CNC(=O)C1(CCCc2ccncc2)CCN1` (stereo unspecified): the INHIBITION worked out at -4.82%.

As to `O=C(c1cccs1)N1CC[C@H]2C[C@@H](c3nnc(C4CC4)o3)O[C@@H]2C1`, the INHIBITION is recorded as 26.7%.

For `CC(CNC(=O)c1ccc(Cl)cc1F)N1CCCC1` (stereo unspecified), the INHIBITION worked out at 51.4%.

Turning to `O=C(c1ccoc1)N1CC[C@@H]2[C@H]1CCC(=O)N2c1ccccc1`, the INHIBITION amounted to 43.2%.

On to `OCCN1CCC2(CC1)CC(NCc1ccccn1)c1ccccc1O2` (stereo unspecified), for which the INHIBITION is 33%.

For the molecule `CO[C@H]1CN(C(=O)OC(C)(C)C)CC1NCc1ccoc1` (stereo partly specified), the INHIBITION is listed as 66.5%.

Regarding `CCC(=O)Nc1cccc(OCC(=O)N(C)Cc2nccn2CC)c1`, the INHIBITION was 66.1%.

Turning to `Cc1nc(CN2CCCC(NCCOc3ccccc3C#N)C2)no1` (stereo unspecified), the INHIBITION stood at 44.1%.

Take `Cc1nc(C)n(C2CCCN(C(=O)CCCc3ccccn3)C2)n1` (stereo unspecified): the INHIBITION is given as -11.9%.

`CC(C)N1CCC(CC(=O)N2CCN(Cc3nccn3C)CC2)CC1`: the INHIBITION worked out at 58.5%.

Consider `CCN(Cc1cc(Cl)ccc1OC)Cc1nccn1C`, for which the INHIBITION is 15.3%.

Consider `Cc1ccc(CN(C)C(C(=O)O)c2ccc3c(c2)OCO3)o1` (stereo unspecified), for which the INHIBITION was 8.51%.

As to `COc1cccc2c1OCC(Cc1cnc(N)c(C)c1)C2` (stereo unspecified), the INHIBITION is 14.5%.

On to `COc1ccc(C)cc1CN1CCCC1c1noc(C2CC2)n1` (stereo unspecified), for which the INHIBITION turned out to be 80.3%.

On to `CCc1cc(N2CCC(Nc3ccc4nnc(C)n4n3)CC2)ncn1`, for which the INHIBITION is on record as 46.4%.

In the case of `CN(Cc1ccco1)C(=O)C1CSCN1C(=O)c1cccs1` (stereo unspecified), the INHIBITION is recorded as -31.8%.

For the molecule `CCOc1ccc(CN2CC[C@@H]3CC[C@H](C2)N3)cc1CO`, the INHIBITION is on record as 31.2%.

Turning to `COCCN1C[C@@H](C)[C@@]2(COCCN(C(=O)c3cccc(C)n3)C2)C1`, the INHIBITION is listed as -10.5%.

For `Cn1nc(C(=O)N2CCOCC2)c2c1CN(CC1CCC1)C2`, the INHIBITION is 53%.
